The source made the active and inactive calls.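 The calls were made as follows, unless noted: active = fluorescence slope higher than the sample average by over 3 SD (cut at about -0.22 in these data, passing the limit was not always enough); inactive = the rest.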

Broadly, the inhibition is the drop in the measured response relative to a control, in per cent.

Experiment [1] can be described thus: inhibitors of TNFa-induced NFkB p65 translocation, primary screen, imaging, HUVEC, MLSMR starter and 10KST1 sets (AID 438;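 active = inhibition above 20% together with a positive visual image hit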;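 also: compound added about 3h40 before a 20 min TNFalpha stimulation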;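 as to inhibition: signal is the nuclear over cytoplasmic p65 intensity ratio per well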). To be noted: HUVEC TNFa-induced p65 nuclear translocation; cell count: measured here: nuclei count (cytotoxicity indicator), at 2.08 µM unless noted; inhibition: at 2 µM, stronger effect = higher value unless noted.
The nature of experiment [2]: endothelial E-selectin expression blockers – imaging, HUVEC, immunofluorescence, MLSMR starter and 10KST1 sets, primary screen (AID 487;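 active = visually confirmed hit in the image check and inhibition above 20%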;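 as to inhibition: signal is fraction of cell area covered by stained E-selectin grains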;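 as to nuclei count: 100% = median nuclei count of all wells on the same plate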). To be noted: HUVEC TNFalpha-induced E-selectin immunofluorescence imaging, at 2 µM; inhibition: stronger effect = higher value; nuclei count: measured here: cell number, toxicity.
Experiment [3] is described as follows: Primary imaging screen for DUSP6 inhibitors that restore phospho-Erk in transfected HeLa cells, chemical complementation (AID 609;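 active = compounds giving at least 50% inhibition in the cell-based MKP-3 phosphatase rescue imaging test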;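 as to inhibition: phospho-Erk level distribution per well compared with pooled transfected vehicle control wells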). To be noted: HeLa MKP-3 transfected, phospho-Erk imaging KS statistic, at 10 µM.
Experiment [4] concerns the target Dual specificity protein phosphatase 6 (Homo sapiens) (UniProt Q16828). The description is as above. The following applies: HeLa MKP-3 transfected, phospho-Erk imaging KS statistic, at 10 µM, stronger effect = higher value.
For experiment [5], the target named is Voltage-gated potassium channel subunit beta-2 (Rattus norvegicus) (UniProt P62483). Description: inhibitors of rat Kvbeta2 reductase activity – biochemical, NADPH fluorescence, primary screen (AID 622).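 Also: slope of raw intensity against log time taken from 70 to 1610 s.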 To be noted: recombinant KvBeta, 4-cyanobenzaldehyde reduction, at 10 µM, stronger effect = higher value.
Experiment [6] shares this target. Put plainly: enhancers of rat Kvbeta2 NADPH turnover – biochemical, NADPH fluorescence, primary screen (AID 623;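 active = NADPH fluorescence slope more negative than the mean of all samples by about 3 SD, 99.7% confidence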;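 also: fluorescence intensity change per second fitted from 20 to 320 s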). To be noted: Recombinant KvBeta, NADPH fluorescence decrease slope, 10 min; at 10 µM; stronger effect = lower value.
Experiment [7] addresses Muscarinic acetylcholine receptor M4 (Homo sapiens) (UniProt P08173). Put plainly: M4-linked GIRK flux change, two-sided – cell-based, HEK293 M4/GIRK, thallium flux, BTC-AM, M4 allosteric agonist project, primary screen (AID 625;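 active = fluorescence slope after compound addition differing from the mean of all tested samples at 99.7% confidence, mostly higher but some lower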;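 also: thallium influx through GIRK channels coupled to M4 in HEK293 cells with BTC-AM dye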). The following applies: at 10 µM, actives lie on both sides.
A short description of experiment [8]: inhibitors of larval lipid processing in zebrafish, primary screen, whole organism, PED6 fluorescence, gall bladder and intestine (AID 686;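 active = a full or partial loss of lipid-probe fluorescence in the fish gall bladder, intestine or both, judged by eye; inactive = no fluorescence loss, or compound toxic to the fish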;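 also: larvae 5 to 7 days old with five fish per well; signal comes from phospholipase A2 cleavage of quenched PED6 carried via bile; overnight exposure to compound and PED6 before scoring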). To be noted: Zebrafish larvae PED6 lipid processing, fluorescence scoring.
The nature of experiment [9]: loss of swimming-algae plug formation – whole organism, Chlamydomonas reinhardtii, WT vs cilia-less mutant, absorbance, 96-well, primary screen (AID 463189;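 active = inhibition at or above 50% relative to wild type and mutant plate controls; inactive = inhibition below 50%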;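 also: 0% = wild type cc124 cells in DMSO and 100% = ciliumless bld1 mutant cells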). The following applies: Chlamydomonas reinhardtii gravitaxis, OD600 absorbance, 2 days; at 10 µM; stronger effect = higher value.
Experiment [10] can be described thus: reduction of polyQ htt aggregates in cells – imaging, exon1htt(103Q)mCFP cells, high-content imaging, primary screen (AID 483;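 active = visual image review flags a hit and inhibition of aggregation exceeds 20%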;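 also: compound exposure lasted 3 days before fixation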;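 as to nuclei count: percent of the per-plate median nuclei count of sample wells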). The following applies: exon1htt(103Q)mCFP cell line, aggregate imaging, at 2 µM; inhibition of aggregation: stronger effect = higher value; nuclei count: measured here: cell count, toxicity.
In experiment [11] the target is Alpha-2C adrenergic receptor (Homo sapiens) (UniProt P18825). Description: compounds altering alpha2C-coupled GIRK flux – cell-based, HEK293 alpha2C/GIRK1/2, thallium flux, primary screen (AID 624;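 active = fluorescence slope after compound addition differing from the mean of all screened samples at 99.7% confidence, in either direction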;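 also: slope of fluorescence ratio to pre-addition baseline per second over 15 to 24 s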). The following applies: thallium flux BTC fluorescence, at 10 µM, actives lie on both sides.
A short description of experiment [12]: blockers of RIG-like receptor reporter activation – cell-based, Sendai virus stimulus, luciferase, 10K MLSCN set, TLR/RLR signaling modifier project, primary screen (AID 602276;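 active = inhibition at or above 50% at 10 µM; inactive = inhibition below 50%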;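 also: firefly luciferase from ISG56 promoter only with Renilla not read in this screen; 0% = Sendai virus plus DMSO and 100% = medium plus DMSO without virus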). The following applies: HEK293 RL24 IRF3 luciferase reporter, at 10 µM, stronger effect = higher value. For orientation: In a reporter assay the amount or activity of a reporter protein is the signal.

A short description of experiment [13]: TLR3 IRF3 reporter activation blockers – cell-based, poly I:C stimulus, luciferase, 10K MLSCN set, primary screen (AID 602277;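 active = inhibition of the reporter signal at or above 50%; inactive = inhibition below 50%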). The following applies: HEK293-TLR3 RL24 IRF3 luciferase reporter, at 10 µM, stronger effect = higher value.
The mark [14] stands for this setting: measured here: cell density z-score.
The mark [15] stands for this setting: measured here: nuclear c-Myc green intensity z-score.
Where [16] appears, read: measured here: nuclear pErk red intensity z-score, stronger effect = higher value.

Sequence of Voltage-gated potassium channel subunit beta-2 (Rattus norvegicus) (P62483 whole entry, looked up): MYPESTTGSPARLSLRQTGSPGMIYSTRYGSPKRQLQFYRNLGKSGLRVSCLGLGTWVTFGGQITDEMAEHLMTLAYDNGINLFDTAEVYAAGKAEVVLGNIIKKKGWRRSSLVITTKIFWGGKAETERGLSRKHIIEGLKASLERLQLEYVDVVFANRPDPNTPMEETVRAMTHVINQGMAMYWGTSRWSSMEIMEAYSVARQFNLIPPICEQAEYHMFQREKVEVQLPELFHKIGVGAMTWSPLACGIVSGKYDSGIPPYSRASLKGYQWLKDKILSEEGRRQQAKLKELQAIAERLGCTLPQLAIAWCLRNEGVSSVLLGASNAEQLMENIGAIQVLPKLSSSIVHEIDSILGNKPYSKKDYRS
Sequence of Muscarinic acetylcholine receptor M4 (Homo sapiens) (P08173 whole entry, looked up): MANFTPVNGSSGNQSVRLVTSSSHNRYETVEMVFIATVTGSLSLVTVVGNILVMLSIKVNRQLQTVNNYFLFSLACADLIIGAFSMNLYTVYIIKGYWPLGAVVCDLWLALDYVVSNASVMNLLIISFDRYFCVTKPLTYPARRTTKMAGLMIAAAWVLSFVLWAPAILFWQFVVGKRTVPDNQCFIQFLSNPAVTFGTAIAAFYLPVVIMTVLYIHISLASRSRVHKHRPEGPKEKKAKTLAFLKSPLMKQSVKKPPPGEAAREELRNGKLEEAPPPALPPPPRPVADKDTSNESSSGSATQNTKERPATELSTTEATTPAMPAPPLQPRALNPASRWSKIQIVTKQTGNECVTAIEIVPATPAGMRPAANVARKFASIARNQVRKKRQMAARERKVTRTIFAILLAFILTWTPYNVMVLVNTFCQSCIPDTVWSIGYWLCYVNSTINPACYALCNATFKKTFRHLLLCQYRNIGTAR
Sequence of Dual specificity protein phosphatase 6 (Homo sapiens) (Q16828 whole entry, looked up): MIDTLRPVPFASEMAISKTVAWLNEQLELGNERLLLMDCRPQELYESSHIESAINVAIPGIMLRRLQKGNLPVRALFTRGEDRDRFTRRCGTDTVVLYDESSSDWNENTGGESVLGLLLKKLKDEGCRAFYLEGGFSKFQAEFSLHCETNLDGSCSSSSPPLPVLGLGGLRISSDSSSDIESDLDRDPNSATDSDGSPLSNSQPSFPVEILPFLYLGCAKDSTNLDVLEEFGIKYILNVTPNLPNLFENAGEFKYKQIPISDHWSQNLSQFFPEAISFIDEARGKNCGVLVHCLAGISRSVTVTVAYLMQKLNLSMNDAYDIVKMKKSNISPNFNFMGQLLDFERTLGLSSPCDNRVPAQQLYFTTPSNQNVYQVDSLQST
Sequence of Alpha-2C adrenergic receptor (Homo sapiens) (P18825 whole entry, looked up): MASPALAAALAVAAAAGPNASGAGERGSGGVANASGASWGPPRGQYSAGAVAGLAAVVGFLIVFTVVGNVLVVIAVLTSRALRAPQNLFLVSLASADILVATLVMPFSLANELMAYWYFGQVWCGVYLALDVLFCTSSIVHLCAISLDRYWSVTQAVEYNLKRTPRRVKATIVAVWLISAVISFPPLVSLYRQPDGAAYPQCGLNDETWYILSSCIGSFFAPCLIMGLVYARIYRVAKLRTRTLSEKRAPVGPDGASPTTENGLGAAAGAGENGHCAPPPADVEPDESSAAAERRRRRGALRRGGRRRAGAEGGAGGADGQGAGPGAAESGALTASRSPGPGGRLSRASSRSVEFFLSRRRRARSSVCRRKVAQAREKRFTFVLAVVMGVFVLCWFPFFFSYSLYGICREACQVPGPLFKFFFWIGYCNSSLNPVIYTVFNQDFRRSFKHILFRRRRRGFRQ

Turning to `COc1ccc2c(c1OC)C(=O)OC2c1c(O)n(C2CCCCC2)c(=O)[nH]c1=O` (configuration not stated), the cell count in experiment [1] worked out at 572. Also, the inhibition in experiment [1] was -9.7% (inactive); in experiment [2], -2.8% (inactive); in experiment [4], 15.9% (inactive); in experiment [9] it was 6.27% (inactive). Moreover, the nuclei count in [2] amounted to 150%. The z-score in experiment [3] (setting [14]) was 0.755; in experiment [3] (setting [15]) it was 0.301; in [3] (setting [16]), 0.433. Moreover, the values for the fluorescence slope in experiment [5] and in experiment [7] were -0.379 (inactive) and 0.00555 (inactive), respectively. Besides, in experiment [6], the NADPH fluorescence slope is -7.1e-05 (inactive). Further, in experiment [8], the result was inactive.

`NCC1(c2ccc3c(c2)OCCO3)CCCC1` came in with a cell count in experiment [1] of 634. In addition, the inhibition in experiment [1] is 8.6% (inactive); in experiment [2] it was -19.9% (inactive); in experiment [4], -13.3% (inactive); in experiment [9], -6.44% (inactive). The nuclei count in [2] stood at 120%. Moreover, the z-score in experiment [3] (setting [14]) was -0.692; in [3] (setting [15]), -0.463; in experiment [3] (setting [16]), 0.187. Besides, the results for the fluorescence slope in experiment [5] and in [7] were -0.453 (inactive) and 0.0056 (inactive), respectively. In addition, the NADPH fluorescence slope in experiment [6] was -2.2e-05 (inactive). Further, in [8], the compound was called inactive.

In experiment [1], `C=CCOC(=O)C1=C(C)OC(N)=C(C#N)[C@@]12C(=O)N(CC(N)=O)c1ccccc12` displayed a cell count of 473. Also, the inhibition in [1] was -1.4% (inactive); in experiment [2] it was -499% (inactive); in experiment [4] it was 2.71% (inactive); in experiment [9] it was 1.7% (inactive). In addition, in experiment [2], the nuclei count came to 193%. For the same compound, the figures for the z-score in [3] (setting [14]), in [3] (setting [15]) and in [3] (setting [16]) were 0.623, -0.273 and 0.824, respectively. The fluorescence slope in experiment [5] was -0.441 (inactive); in experiment [7], 0.00506 (inactive). Moreover, the NADPH fluorescence slope in experiment [6] is -5.7e-05 (inactive). For the same compound, the compound was classed as inactive in experiment [8].

Consider `CC1(c2ccccc2)NCCN2C(=O)CSC21` (configuration not stated), for which, in experiment [1], the cell count was found to be 632. The inhibition in [1] is 2.3% (inactive); in experiment [2], 32.4% (inactive); in experiment [4], 1.12% (inactive); in experiment [9], 8.43% (inactive). For the same compound, the nuclei count in experiment [2] was determined as 147%. Moreover, the z-score is 1.05 in [3] (setting [14]), -0.953 in [3] (setting [15]) and -0.166 in experiment [3] (setting [16]). Besides, the fluorescence slope in [5] is -0.477 (inactive); in experiment [7], 0.00532 (inactive). Further, in experiment [6], the NADPH fluorescence slope was -6.1e-05 (inactive). For the same compound, the outcome in [8] was inactive.

For the compound `COc1ccccc1-n1c(O)c(C=NCCCn2ccnc2)c(=O)[nH]c1=O`, the cell count in experiment [1] worked out at 752. Moreover, the inhibition is 3.4% (inactive) in experiment [1], -23.3% (inactive) in experiment [2], 7.83% (inactive) in [4] and 5.72% (inactive) in experiment [9]. The nuclei count in [2] amounted to 150%. In addition, the z-score in experiment [3] (setting [14]) was -0.173; in experiment [3] (setting [15]), -0.884; in experiment [3] (setting [16]) it was 0.0227. Besides, the fluorescence slope is -0.426 (inactive) in experiment [5] and 0.00527 (inactive) in experiment [7]. For the same compound, the NADPH fluorescence slope in experiment [6] is -4.1e-05 (inactive). Moreover, in [8], the compound was classed as inactive.

Take `CCOc1cccc(N2C(=O)CC(=O)NC2=O)c1`: the cell count in experiment [1] is 351. Besides, the inhibition in experiment [1] is -3.3% (inactive); in experiment [2], -63.8% (inactive); in experiment [12], 2.1% (inactive); in experiment [13] it was 3.82% (inactive). In addition, the inhibition of aggregation in experiment [10] is -8.7% (inactive). The nuclei count in experiment [10] is 109%; in [2] it was 107%. The fluorescence slope in experiment [5] is -0.524 (inactive). Further, the NADPH fluorescence slope in experiment [6] is -1.6e-06 (inactive). The slope in experiment [11] was 0.00568 (inactive).

Consider `Cc1cccc(-n2c(O)c(C=NCCCN3CCOCC3)c(=O)[nH]c2=O)c1C`, for which the cell count in [1] worked out at 710. Moreover, the inhibition in experiment [1] was -3.5% (inactive); in experiment [2] it was 26.7% (inactive); in experiment [12], 0.794% (inactive); in experiment [13], 3.78% (inactive). For the same compound, the inhibition of aggregation in [10] was 9.8% (inactive). The nuclei count in experiment [10] came to 96.5%; in experiment [2], 102%. Also, in [5], the fluorescence slope is -0.391 (inactive). The NADPH fluorescence slope in experiment [6] is 2.3e-05 (inactive). In addition, in experiment [11], the slope was 0.00546 (inactive).

The values above are taken from PubChem BioAssay.
